In ChEMBL document CHEMBL1961873, “Compounds: GSK PKIS; Assays: Nanosyn kinase panel” (2012) one finds inhibition data, which are given here for 16 compounds.

Test [1] concerns Tyrosine-protein kinase ABL1 (Homo sapiens), P00519 [T315I]. To be noted: at 1 µM.
Test [2] relates to Tyrosine-protein kinase ABL1 (Homo sapiens), P00519 [Y253F]. To be noted: at 0.1 µM.
The test system is the same in test [3]. The following applies: at 1 µM.
For test [4], the target named is Tyrosine-protein kinase ABL1 (Homo sapiens) (UniProt P00519). The following applies: at 0.1 µM.
For test [5] the target is unchanged. To be noted: at 1 µM.
Test [6] concerns the target ALK tyrosine kinase receptor (Homo sapiens) (UniProt Q9UM73). The following applies: at 0.1 µM.
The target is the same in test [7]. To be noted: at 1 µM.
Test [8] concerns the target Tyrosine-protein kinase ABL2 (Homo sapiens) (UniProt P42684). The following applies: at 0.1 µM.
Test [9] has the same target. The following applies: at 1 µM.
The target in test [10] is Tyrosine-protein kinase receptor UFO (Homo sapiens) (UniProt P30530). To be noted: at 0.1 µM.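 Note: values are mean percent inhibition of AXL from the GSK PKIS screen.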
Chain of Tyrosine-protein kinase receptor UFO (Homo sapiens) (P30530 whole entry): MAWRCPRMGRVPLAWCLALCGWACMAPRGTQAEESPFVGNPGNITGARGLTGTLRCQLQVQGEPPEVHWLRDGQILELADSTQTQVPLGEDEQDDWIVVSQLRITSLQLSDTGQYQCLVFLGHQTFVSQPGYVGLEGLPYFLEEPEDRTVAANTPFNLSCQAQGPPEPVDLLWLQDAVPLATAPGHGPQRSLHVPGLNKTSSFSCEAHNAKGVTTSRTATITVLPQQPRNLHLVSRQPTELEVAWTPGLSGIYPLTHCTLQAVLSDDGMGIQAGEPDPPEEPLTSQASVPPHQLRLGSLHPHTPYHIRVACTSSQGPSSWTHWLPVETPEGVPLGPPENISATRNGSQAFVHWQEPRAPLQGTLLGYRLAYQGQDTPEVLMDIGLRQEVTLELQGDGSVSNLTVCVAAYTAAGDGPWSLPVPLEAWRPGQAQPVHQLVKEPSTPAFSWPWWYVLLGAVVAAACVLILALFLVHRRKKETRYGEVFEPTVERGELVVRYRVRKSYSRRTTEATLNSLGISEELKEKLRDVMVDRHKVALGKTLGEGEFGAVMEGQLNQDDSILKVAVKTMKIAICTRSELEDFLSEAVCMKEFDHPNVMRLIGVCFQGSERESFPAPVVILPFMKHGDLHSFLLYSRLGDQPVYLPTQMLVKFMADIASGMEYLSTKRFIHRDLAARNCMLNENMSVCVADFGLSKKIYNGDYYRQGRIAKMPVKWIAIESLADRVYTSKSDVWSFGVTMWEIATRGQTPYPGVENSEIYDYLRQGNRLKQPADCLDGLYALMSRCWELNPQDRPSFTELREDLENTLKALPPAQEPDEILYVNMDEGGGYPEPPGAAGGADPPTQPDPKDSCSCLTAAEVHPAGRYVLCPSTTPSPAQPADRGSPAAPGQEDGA

Chain of Tyrosine-protein kinase ABL2 (Homo sapiens) (P42684 whole entry): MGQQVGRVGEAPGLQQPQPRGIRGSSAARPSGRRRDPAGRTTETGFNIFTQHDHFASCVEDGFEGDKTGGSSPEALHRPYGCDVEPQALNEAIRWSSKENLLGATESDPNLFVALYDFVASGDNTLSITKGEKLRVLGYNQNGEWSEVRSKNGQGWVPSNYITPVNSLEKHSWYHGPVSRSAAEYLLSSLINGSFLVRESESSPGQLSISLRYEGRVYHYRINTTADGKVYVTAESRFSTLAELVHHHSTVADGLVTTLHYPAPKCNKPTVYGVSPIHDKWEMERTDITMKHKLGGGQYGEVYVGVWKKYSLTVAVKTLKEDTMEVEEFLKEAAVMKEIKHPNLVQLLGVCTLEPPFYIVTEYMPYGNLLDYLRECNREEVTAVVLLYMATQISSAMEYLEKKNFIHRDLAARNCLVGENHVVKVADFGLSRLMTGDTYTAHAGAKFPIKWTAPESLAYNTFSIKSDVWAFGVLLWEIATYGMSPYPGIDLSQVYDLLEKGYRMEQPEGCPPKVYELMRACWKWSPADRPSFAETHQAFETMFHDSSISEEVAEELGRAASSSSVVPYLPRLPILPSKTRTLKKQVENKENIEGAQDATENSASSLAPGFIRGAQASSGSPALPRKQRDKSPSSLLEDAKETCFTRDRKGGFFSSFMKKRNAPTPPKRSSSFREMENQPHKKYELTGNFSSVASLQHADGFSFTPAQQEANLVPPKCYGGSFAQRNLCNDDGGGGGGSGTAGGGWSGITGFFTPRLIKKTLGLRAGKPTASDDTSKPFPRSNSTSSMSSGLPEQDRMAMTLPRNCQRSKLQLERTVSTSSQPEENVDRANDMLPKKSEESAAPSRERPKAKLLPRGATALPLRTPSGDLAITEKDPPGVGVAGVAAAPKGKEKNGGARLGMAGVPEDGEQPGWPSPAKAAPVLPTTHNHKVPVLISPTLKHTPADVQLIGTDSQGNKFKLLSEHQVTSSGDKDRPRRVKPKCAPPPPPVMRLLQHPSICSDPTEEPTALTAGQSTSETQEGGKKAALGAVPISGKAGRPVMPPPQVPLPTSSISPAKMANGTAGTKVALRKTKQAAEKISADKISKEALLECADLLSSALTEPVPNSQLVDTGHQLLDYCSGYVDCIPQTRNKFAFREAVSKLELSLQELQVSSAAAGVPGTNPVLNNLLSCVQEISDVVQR
Chain of ALK tyrosine kinase receptor (Homo sapiens) (Q9UM73 19-1620 limits assumed): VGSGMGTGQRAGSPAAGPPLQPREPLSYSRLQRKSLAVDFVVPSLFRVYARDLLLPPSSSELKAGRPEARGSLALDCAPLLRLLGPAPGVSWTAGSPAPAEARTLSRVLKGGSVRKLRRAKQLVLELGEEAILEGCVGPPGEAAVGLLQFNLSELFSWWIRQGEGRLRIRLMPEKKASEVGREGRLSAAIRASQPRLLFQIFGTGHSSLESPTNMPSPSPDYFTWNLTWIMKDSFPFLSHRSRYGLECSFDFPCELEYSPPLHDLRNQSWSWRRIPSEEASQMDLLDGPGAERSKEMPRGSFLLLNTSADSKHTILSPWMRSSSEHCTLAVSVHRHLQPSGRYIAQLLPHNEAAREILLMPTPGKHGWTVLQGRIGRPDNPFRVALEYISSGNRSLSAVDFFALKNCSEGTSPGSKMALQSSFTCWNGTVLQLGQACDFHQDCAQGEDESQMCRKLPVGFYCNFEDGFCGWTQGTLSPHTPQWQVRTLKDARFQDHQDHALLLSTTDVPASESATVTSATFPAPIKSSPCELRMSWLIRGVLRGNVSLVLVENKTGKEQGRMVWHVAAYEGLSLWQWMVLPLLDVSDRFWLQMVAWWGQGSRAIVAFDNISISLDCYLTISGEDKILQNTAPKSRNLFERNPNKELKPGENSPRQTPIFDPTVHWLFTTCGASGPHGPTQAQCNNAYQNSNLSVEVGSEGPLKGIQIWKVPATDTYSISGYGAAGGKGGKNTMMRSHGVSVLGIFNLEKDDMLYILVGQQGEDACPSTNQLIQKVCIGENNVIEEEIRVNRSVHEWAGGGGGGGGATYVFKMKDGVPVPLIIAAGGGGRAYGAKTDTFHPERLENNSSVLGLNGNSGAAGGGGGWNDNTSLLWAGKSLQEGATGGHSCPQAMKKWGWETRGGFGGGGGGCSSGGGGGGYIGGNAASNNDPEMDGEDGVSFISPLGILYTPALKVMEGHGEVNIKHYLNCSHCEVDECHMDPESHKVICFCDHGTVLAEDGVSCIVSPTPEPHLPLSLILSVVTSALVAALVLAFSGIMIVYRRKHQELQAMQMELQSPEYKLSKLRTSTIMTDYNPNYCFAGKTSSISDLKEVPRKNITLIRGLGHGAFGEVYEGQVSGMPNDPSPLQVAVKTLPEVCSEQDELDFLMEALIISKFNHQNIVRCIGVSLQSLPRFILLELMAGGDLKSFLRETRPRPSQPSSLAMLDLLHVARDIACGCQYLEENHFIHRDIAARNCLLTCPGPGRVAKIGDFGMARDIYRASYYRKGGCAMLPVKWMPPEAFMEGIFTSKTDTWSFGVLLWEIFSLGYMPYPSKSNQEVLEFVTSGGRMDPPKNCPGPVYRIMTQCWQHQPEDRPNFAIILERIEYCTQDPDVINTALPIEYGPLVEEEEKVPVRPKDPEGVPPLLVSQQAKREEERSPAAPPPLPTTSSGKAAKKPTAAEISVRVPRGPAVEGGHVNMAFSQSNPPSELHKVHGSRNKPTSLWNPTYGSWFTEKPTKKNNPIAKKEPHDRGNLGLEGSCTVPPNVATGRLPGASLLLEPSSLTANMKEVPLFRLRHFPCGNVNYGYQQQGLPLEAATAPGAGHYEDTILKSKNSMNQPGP

As for `CC1=C(C(=O)Nc2ccc3[nH]nc(C)c3c2)C(c2ccc(C(F)(F)F)cc2)CC(=O)N1` (stereo not given), the inhibition in test [1] is 2.86%; in [2], 4.61%; in test [3] it was 1.36%; in test [4] it was 7.68%; in [5], 9.26%; in test [6], 3.26%. The inhibition in [7] was 6.8%; in [8] it was 7.56%; in test [9], 7.08%; in test [10], -3.17%.

Regarding `Cc1nnc(-c2cccc(-c3ccc(C(=O)NCC4CC4)cc3)c2)o1`, the inhibition in test [1] was found to be 5.17%; in test [2], 2.61%; in test [3] it was 4.27%; in test [4] it was 5.41%; in test [5] it was 9.95%; in test [6] it was 3.15%. The inhibition in test [7] is 5.21%; in [8], 3.81%; in test [9] it was 9.01%; in [10] it was -9.15%.

Take `CNC(=O)c1ncccc1Nc1nc(Nc2cc3c(cc2OC)CCCN3C(=O)CN(C)C)nc2[nH]ccc12`: the inhibition in [1] came out at 2.23%; in test [2] it was 3.84%; in test [3] it was 3.74%; in test [4], 4.98%; in test [5], 7.6%; in [6], 94.4%. Also, the inhibition in [7] turned out to be 90.8%; in test [8], 2.06%; in test [9] it was 5.83%; in test [10] it was 10.8%.

In the case of `CN1CCC(n2cnc(-c3ccc(F)cc3)c2-c2ccnc(NCCO)n2)CC1`, the inhibition in test [1] turned out to be 6.42%; in [2] it was 2.79%; in [3], 4.11%; in test [4] it was 3.67%; in test [5], 6.5%; in test [6], 3.71%. The inhibition is 5.43% in [7], 3.07% in [8], 2.99% in test [9] and -4.58% in [10].

As to `N#Cc1ccc2c(-c3ccnc(NC4CC4)n3)c(-c3ccc(F)cc3)nn2c1`, the inhibition in test [1] is 1.49%; in [2], -0.67%; in test [3], 3.58%; in test [4] it was -0.74%; in test [5] it was 6.61%; in test [6], 0.92%. Moreover, the inhibition is 0.32% in test [7], 0.94% in [8], 5.29% in [9] and -4.43% in test [10].

As to `CS(=O)(=O)Nc1ccc(-c2cc(-c3ccccc3)cc(C(N)=O)c2N)cc1`, the inhibition in [1] worked out at 0.72%; in [2], 1.53%; in test [3], 2.93%; in test [4], 3.02%; in [5], 7.08%; in test [6], 0.29%. Besides, the inhibition is 2.13% in test [7], 2.05% in [8], 7.11% in test [9] and -4.02% in test [10].

For `COC(=O)Nc1nc2ccc(Oc3ccc(NC(=O)Nc4cc(C(F)(F)F)ccc4F)cc3)cc2s1`, the inhibition in [1] amounted to 92.6%; in [2], 32.2%; in [3] it was 75.7%; in test [4], 42.7%; in [5], 79.8%; in [6], 0.95%. The inhibition in [7] is 6.26%; in [8] it was 51.4%; in test [9], 73.6%; in test [10] it was 13.7%.

With `CNC(=O)c1sc(-n2cnc3cc(OC)c(OC)cc32)cc1OCc1ccccc1C(F)(F)F`, the inhibition stood at 4.16% in test [1]; 2.46% in [2]; 10.3% in [3]; 8.39% in test [4]; 17.2% in test [5]; 3.52% in [6]. The inhibition in [7] was 5.76%; in test [8], 5.79%; in [9] it was 13.2%; in [10], -4.3%.

Consider `NS(=O)(=O)c1ccc(N/N=C2\C(=O)Nc3ccc(C(=O)NCc4ccncc4)cc32)cc1`, for which the inhibition stood at 12.8% in test [1]; 4.33% in test [2]; 19.1% in test [3]; 2.78% in [4]; 15.2% in [5]; 1.39% in test [6]. Further, the inhibition in test [7] was 4.24%; in [8] it was 2.79%; in test [9], 9.41%; in [10], -1.05%.

Regarding `COc1ccc(-c2nn3ncccc3c2-c2ccnc(Nc3ccc(F)c(F)c3)n2)cc1`, the inhibition in test [1] turned out to be 16.6%; in test [2], 5.29%; in test [3] it was 17.1%; in [4], 3.82%; in test [5], 14.7%; in test [6] it was 2.49%. Further, the inhibition was 8.04% in test [7], 2.7% in test [8], 11.9% in test [9] and -1.84% in test [10].

Regarding `COc1cc(Nc2ncc(-c3ccccc3)o2)cc(OC)c1`, the inhibition in test [1] came out at 13.2%; in test [2], 13.2%; in test [3], 50.9%; in test [4] it was 8.41%; in test [5], 35.4%; in test [6], 2.73%. For the same compound, the inhibition in test [7] was 4.06%; in [8], 5.68%; in test [9], 29.4%; in [10], -6.45%.

For the compound `OCCCNc1nccc(-c2c(-c3ccc(F)cc3)nn3cc(C(F)(F)F)ccc23)n1`, the inhibition in [1] turned out to be 1.6%; in [2] it was 4.75%; in [3] it was 4.88%; in test [4], 6.03%; in test [5], 11.5%; in test [6], 1.23%. Also, the inhibition in [7] is 2.86%; in test [8] it was 3.63%; in test [9] it was 7.2%; in test [10], -4.91%.

For `N#Cc1cccc(Nc2ncc(-c3ccccc3)o2)c1`, the inhibition in test [1] stood at 10.4%; in test [2] it was 4.28%; in test [3], 21.7%; in test [4] it was 3.9%; in test [5], 20.6%; in [6], 1.63%. In addition, the inhibition was 2.63% in [7], 4.38% in test [8], 20.3% in [9] and -2.1% in test [10].

In the case of `COc1cccc(-n2ncc3c(N/N=C/c4ccc(C(=O)NCCN(C)C)cc4)ncnc32)c1`, the inhibition came to 95% in [1]; 93.3% in test [2]; 94.5% in [3]; 81.7% in test [4]; 83.1% in [5]; 3.26% in test [6]. Also, the inhibition in [7] was determined as 8.56%; in test [8] it was 73.3%; in test [9], 82%; in test [10] it was 3.3%.

As for `O=C(Nc1n[nH]c2nnc(-c3cccnc3)cc12)C1CC1`, the inhibition was 3.43% in test [1]; 0.48% in test [2]; 3.53% in test [3]; 3.47% in test [4]; 6.91% in [5]; 0.19% in [6]. The inhibition in test [7] was 1.54%; in test [8] it was 0.77%; in [9], 3.61%; in [10], 0.08%.

Regarding `Cc1c2ccc(N(C)c3ccnc(Nc4cccc(S(N)(=O)=O)c4)n3)cc2nn1C`, the inhibition in test [1] was 52.2%; in test [2], 43.4%; in test [3] it was 83.3%; in [4] it was 16.7%; in [5] it was 64.5%; in test [6] it was 1.38%. For the same compound, the inhibition in test [7] was 18.8%; in [8], 19.5%; in [9], 62.8%; in test [10], -8.43%.

The inhibition is the change of the read-out against control, counted positive when it falls.
